Test results from PubChem BioAssay (NCI).
Several values for one entry are separate records, joined by “and”; a condition that tells them apart may be missing. Identical values can stand only once. About 79,000 compounds went through this panel and 15% of them were active in at least one assay; those are over-represented in the sample as a whole. Rule as the data show it: active = growth inhibition above about 70%; inactive = the rest.

Experiments:
[1] = NCI Yeast Anticancer Drug Screen. Data for the rad50 strain (AID 155);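 also: 0% = growth of vehicle-only cultures of the same strain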; conditions: S. cerevisiae rad50 strain growth inhibition, active compounds read high; at 50.0 µM unless noted
Outline: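 Growth of the mutant yeast was measured after compound exposure and referenced to vehicle-treated cultures.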

[2] = NCI Yeast Anticancer Drug Screen. Data for the mec2-1 strain (AID 157); conditions: S. cerevisiae mec2-1 strain, active compounds read high; at 50.0 µM unless noted
Outline: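 Compounds were applied to mec2-1 yeast cells. Their growth was then compared with that of vehicle-treated cultures to give growth inhibition.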

[3] = NCI Yeast Anticancer Drug Screen. Data for the sgs1 mgt1 strain (AID 161);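 also: 0% = growth of cultures given vehicle only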; conditions: S. cerevisiae sgs1 mgt1 strain, active compounds read high; at 50.0 µM unless noted
Outline: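 Percent growth inhibition was derived by comparing compound-exposed mutant yeast with vehicle-exposed cultures. The strain carries alterations in DNA damage repair.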

[4] = NCI Yeast Anticancer Drug Screen. Data for the cln2 rad14 strain (AID 165);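 also: 0% = growth equal to vehicle treated cultures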; conditions: S. cerevisiae cln2 rad14 strain, active compounds read high; at 50.0 µM unless noted
Outline: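 Strain: cln2 rad14 yeast, altered in cell cycle control and DNA damage repair. Read-out: growth inhibition vs vehicle.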

[5] = NCI Yeast Anticancer Drug Screen. Data for the bub3 strain (AID 167); conditions: S. cerevisiae bub3 mutant strain, active compounds read high; at 50.0 µM unless noted
Outline: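 Whole-cell yeast assay. The mutant strain was incubated with compounds, and growth inhibition was determined by comparison with vehicle-treated cells.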

[6] = NCI Yeast Anticancer Drug Screen. Data for the mlh1 rad18 strain (AID 175); conditions: S. cerevisiae mlh1 rad18 strain growth inhibition, active compounds read high; at 50.0 µM unless noted
Outline: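 A repair-deficient yeast strain is exposed to test compound, and growth is scored relative to vehicle-treated controls.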

Measured: growth inhibition

CC1(CO)COC(C)(C)OC1
inactive: [1] 16.1% | [2] 5.85% | [3] 7.1% | [4] 29.2% | [5] 2.75% | [6] 13.6%

CC(=O)CC(=O)Nc1ccc(-c2ccc(NC(=O)CC(C)=O)c(Cl)c2)cc1Cl
inactive: [1] -22.2% | [2] -27.7% | [3] -10.2% | [4] 1.9% | [5] -16.6% | [6] -6.35%

Nc1ncnc(Nc2ccc(Cl)cc2Cl)n1
inactive: [1] 5.05% | [2] -11.7% | [3] 5.75% | [4] 1.85% | [5] 5.25% | [6] -7.05%

COc1ccc(-c2cc(=O)c3c(O)c(OC)c(O)cc3o2)cc1O
inactive: [1] 24.8% | [2] 14.9% | [3] 37.5% | [4] 22.9% | [5] 37.5% | [6] 17.1%

CC(=O)OC1COC(N2C(=O)C(=O)c3c(C)cc(Cl)nc32)C(OC(C)=O)C1OC(C)=O (stereo unspecified)
inactive: [1] -22.6% | [2] -15.7% | [3] -22.4% | [4] -24.1% | [5] -24.1% | [6] -8.3%

CC1CC(Nc2ccc(Br)cc2)N(C(=O)c2ccc(Br)cc2)O1 (stereo unspecified)
inactive: [1] -25.9% | [2] -1.2% | [3] 25.5% | [4] 5.65% | [5] -35% | [6] -2.8%

CN(C)c1ccc(N=C(C#N)C(=O)c2ccccc2)cc1
inactive: [1] -4.3% | [2] 17.6% | [3] -6.7% | [4] -21.6% | [5] -15% | [6] -12.2%

CCCCCCCCCCCCCCCCCC(=O)CBr
inactive: [1] 14% | [2] 9.9% | [3] 10.9% | [4] -25.4% | [5] 2.2% | [6] 38.9%

Cc1ccc2ccccc2c1CN(C)C
inactive: [1] 4.7% | [2] -1.05% | [3] -8.6% | [4] -61% | [5] -3.45% | [6] -12.7%

COC(=O)c1ccccc1NC(=O)Nc1ncccn1
inactive: [1] -5.3% | [2] 2.4% | [3] -7.2% | [4] -10.1% | [5] -11.2% | [6] -11.5%

C/C=C/C#C/C=C1/C=CC(=O)O1
inactive: [1] -5.95% | [2] -1.35% | [3] -7.2% | [4] 37.1% | [5] 34.2% | [6] 10.1%

CC(C)CCCC(C)[C@H]1CCC2C3CC=C4C[C@@H](OC(=O)CC(CC(=O)[O-])C(=O)[O-])CC[C@]4(C)C3CC[C@@]21C.N.N.[Pt+4] (stereo partly specified)
inactive: [1] 26.2% | [2] 13.1% | [3] 11.7% | [4] 4.2% | [5] 12.6% | [6] 0.35%

C[n+]1cccc(C#N)c1
inactive: [1] 6.55% and 5.2% | [2] 4.6% and -7.45% | [3] -0.95% and 0.4% | [4] -14.8% and -21.6% | [5] 2.3% and -6.65% | [6] -0.5% and 10.1%

NC(CCn1cnc2c(=O)[nH]cnc21)C(=O)O (stereo unspecified)
inactive: [1] 4.1% | [2] 10.3% | [3] 6.7% | [4] -31.6% | [5] -12.8% | [6] -11.7%

CCCCCC(=O)NNC(=O)CCCCC
inactive: [1] 7.35% | [2] 13.8% | [3] 7.2% | [4] -4.95% | [5] -21.8% | [6] 15.1%

CC1(C)CCC2=C(O1)C(=O)c1ccccc1C2=O
inactive: [1] 13.8% | [2] -3.45% | [3] 29.6% | [4] 3.35% | [5] 35.8% | [6] 18%

CCO/C([O-])=N\[n+]1c(C)nc2cc3c(cc2c1C)OCO3
inactive: [1] 5.75% | [2] 5.65% | [3] 1.2% | [4] 7.8% | [5] 9% | [6] 8.9%

COC1OC(CO)C(O)C(Nc2ccc([N+](=O)[O-])cc2[N+](=O)[O-])C1O (stereo unspecified)
inactive: [1] 7.2% | [2] 1.05% | [3] 19.1% | [4] -53.6% | [5] -10.8% | [6] 1.1%

O=C1/C(=C\C=C\c2ccccc2)CCCC/C1=C\C=C\c1ccccc1
inactive: [1] 11.3% | [2] -0.35% | [3] -0.95% | [4] 5.95% | [5] -1.4% | [6] 8.35%

CCN(CC)CCn1c2ccccc2c(=O)c2c(OC)ccc(OC)c21
inactive: [1] 54.4% | [2] 8.05% | [3] 15.8% | [4] 16.6% | [5] 16.8% | [6] 50.9%

CC(C)N(Cc1ccccc1)S(=O)(=O)c1n[nH]c(C(C)(C)C)n1
inactive: [1] 3.2% | [2] -27.1% | [3] -3.65% | [4] -5.8% | [5] -6.75% | [6] -0.75%

N.N.N.N.O=C([O-])O.O=C([O-])[O-].[Co+3]
inactive: [1] 2.15% | [2] 3.4% | [3] 12.1% | [4] 26.9% | [5] 24.2% | [6] 8.95%

COC(=O)C(=O)C(C#N)c1ccccc1Cl (stereo unspecified)
inactive: [1] 3.45% | [2] -17.2% | [3] 0.35% | [4] 0.5% | [5] -5.75% | [6] 5.15%

O=c1oc2ccccc2cc1O
inactive: [1] -12.2% | [2] -4.5% | [3] -6% | [4] -28.9% | [5] -18.3% | [6] 27.1%

Cc1ccc(N=C2S/C(=C3/CCC=C3N3CCOCC3)N(c3ccc(Cl)cc3)C2=Nc2ccc(C)cc2)cc1
inactive: [1] -8.9% | [2] -13.4% | [3] -14.9% | [4] -14.6% | [5] -22.4% | [6] -28%

NC(=O)C(NCc1ccccc1)c1ccccc1 (stereo unspecified)
inactive: [1] -2.65% | [2] 4.4% | [3] 1.6% | [4] 12.5% | [5] 2.6% | [6] 2.6%

c1ccc2c(c1)/C(=N/c1nccs1)N/C2=N\c1nccs1
inactive: [1] 14.1% | [2] -6.35% | [3] -12.2% | [4] -25.6% | [5] 13.1% | [6] -6.65%

O=C(O)Nc1ccc(I)cc1
inactive: [1] -9.2% | [2] -10.2% | [3] 1.15% | [4] -25.9% | [5] -4.1% | [6] -12.4%

CS(=O)(=O)c1nc2[nH]cnc(=S)c2[nH]1
inactive: [1] 8% | [2] -8.2% | [3] -3.5% | [4] 10.9% | [5] 20.9% | [6] -7.1%

CCOC(=N)C1(O)CCCCC1
inactive: [1] -9.05% | [2] -6.75% | [3] -13.4% | [4] -5.1% | [5] -3.8% | [6] 23.6%

CNC(=O)C1C(=O)NC(=O)C1=C1CCCC1 (stereo unspecified)
inactive: [1] 11.2% | [2] -1.1% | [3] 4.8% | [4] -58.8% | [5] 8.1% | [6] -14.6%

O=[N+]([O-])c1ccc(N/N=C2/CC3CCC2C3)c([N+](=O)[O-])c1 (stereo unspecified)
inactive: [1] -4.3% | [2] -21.4% | [3] 0.8% | [4] -7.05% | [5] 5.6% | [6] 0.55%

NC(Cc1cc(Br)c(Oc2ccc(O)cc2)c(Br)c1)C(=O)O (stereo unspecified)
inactive: [1] 19.8% | [2] 12.8% | [3] -9.1% | [4] -0.55% | [5] 2.55% | [6] 20.9%

CCCC(=O)N(C(C)C)C(C)C
inactive: [1] 11.2% | [2] 22% | [3] 12.5% | [4] 6.6% | [5] 8.5% | [6] 8.8%

CCC1([N+](=O)[O-])COC(CCc2ccccc2)OC1 (stereo unspecified)
inactive: [1] 6.3% | [2] -20.9% | [3] 10.8% | [4] -30.1% | [5] -0.25% | [6] -19.9%

O=C(Nc1ccc2ccccc2c1)c1ccccc1Cl
inactive: [1] 1.65% | [2] -4.4% | [3] 21.9% | [4] -7.15% | [5] 17.1% | [6] 32.3%

ClC(=Nc1cccc2ccccc12)N(c1ccccc1)c1ccccc1
inactive: [1] -8.45% | [2] 7.45% | [3] -9.3% | [4] 3.8% | [5] 7.15% | [6] -4.05%

C[N+]1(CC(=O)c2ccc(Cl)cc2)CCOCC1
inactive: [1] 20.8% | [2] 7.45% | [3] 10.6% | [4] -20.9% | [5] 6.6% | [6] 28.1%

Clc1ccc(/C=N\OCc2ccc(Cl)c(Cl)c2)cc1Cl
inactive: [1] -9.85% | [2] -13.1% | [3] 2.1% | [4] -17.9% | [5] -4.85% | [6] -5.25%

CCC1=C(c2ccc(OC)cc2)CC[C@@]2(CCNC2=O)[C@@H]1C
inactive: [1] 4.8% | [2] -0.2% | [3] -5.45% | [4] 14.3% | [5] 3.8% | [6] 8.8%

NCC(=O)c1ccc2cc(Br)c3ccccc3c2c1
inactive: [1] 5.7% | [2] 0.45% | [3] -1.2% | [4] 17.9% | [5] 12.4% | [6] 0.15%
